Shown are actives, neighbours in structure and some others; about 3.4% of the full set was active somewhere.
FBW7 act: activators of human E3 ligase FBW7; Q969H0; AlphaScreen FBW7–phospho-cyclin E peptide binding, activator screen; normalized activity (activation), % at 26.1 µM; 650,000 tested, 0.13% active; AID 1259310; in the data active = normalized activity above about 1.9%;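 also: purified mutant Fbw7 with reduced substrate affinity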
Target sequence (Q969H0 whole entry, looked up): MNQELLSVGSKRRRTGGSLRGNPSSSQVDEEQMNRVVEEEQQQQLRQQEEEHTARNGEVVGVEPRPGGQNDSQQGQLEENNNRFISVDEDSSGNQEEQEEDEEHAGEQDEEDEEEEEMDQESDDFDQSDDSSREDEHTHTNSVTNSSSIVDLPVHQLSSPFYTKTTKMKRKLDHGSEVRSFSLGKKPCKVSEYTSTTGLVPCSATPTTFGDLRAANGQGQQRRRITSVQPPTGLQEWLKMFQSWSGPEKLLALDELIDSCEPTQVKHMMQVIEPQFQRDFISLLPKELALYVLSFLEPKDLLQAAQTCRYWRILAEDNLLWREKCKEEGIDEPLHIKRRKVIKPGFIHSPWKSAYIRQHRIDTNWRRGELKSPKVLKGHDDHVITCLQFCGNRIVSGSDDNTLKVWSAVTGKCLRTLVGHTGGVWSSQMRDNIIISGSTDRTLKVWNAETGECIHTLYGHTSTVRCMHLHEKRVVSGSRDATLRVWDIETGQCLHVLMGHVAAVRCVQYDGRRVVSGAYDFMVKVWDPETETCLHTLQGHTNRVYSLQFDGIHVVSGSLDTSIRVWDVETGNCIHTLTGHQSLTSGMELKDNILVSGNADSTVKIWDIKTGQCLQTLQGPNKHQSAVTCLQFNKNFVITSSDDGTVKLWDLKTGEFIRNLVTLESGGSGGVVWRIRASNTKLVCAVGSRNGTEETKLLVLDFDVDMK
GPR151 activ: human GPR151 activation; Q8TDV0; 650,000 tested, 1% active; PathHunter beta-arrestin GPR151 cells, luminescence; activation, % at 11.2 µM; in the data active = activation above about 4.9%;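 also: 0% = median of compound wells and 100% = cells with positive control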
TEAD-YAP inh: TEAD-YAP interaction inhibition. HEK-TIYL cells, TEAD-Gal4/YAP UAS-luciferase luminescence. inhibition, % at 9.12 µM. 640,000 tested, 1.4% active. AID 1259422; in the data active = inhibition above about 32%;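 also: 0% = median of test compound wells and 100% = reference inhibitor wells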
MITF primary: human MITF inhibition, primary screen; O75030; AlphaScreen MITF homodimerization, bead proximity signal; inhibition, % at 2.6 µM; 650,000 tested, 0.91% active; AID 1259374; in the data active = inhibition above about 50%;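 also: 0% = vehicle wells with protein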
MITF inh conf: human MITF inhibition, confirmation. shares compounds with MITF primary. AlphaScreen MITF homodimerization, biotin/His-MITF beads. inhibition, % at 2.6 µM. 4,700 tested, 16% active;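 active = inhibition above a cutoff derived from the DMSO control wells, cut at about 28% in these data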;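 also: 0% = MITF dimer wells with DMSO only; inhibitors lower the bead chemiluminescence by keeping MITF from dimerizing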
AS interf ctr: optically interferes with AlphaScreen signal. shares compounds with MITF primary. LysRS AlphaScreen counterscreen, signal interference, triplicate. inhibition, % at 2.6 µM. 4,700 tested, 7.6% active. AID 1259376;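 active = inhibition above a cutoff derived from the DMSO control wells, cut at about 30% in these data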
An asterisk follows results filed as active; x = not tested or not shown.

SMILES	FBW7 act	GPR151 activ	TEAD-YAP inh	MITF primary	MITF inh conf	AS interf ctr
O=C(NCCc1ccccc1)C(=O)c1c(O)[nH]c2ccccc12	0.5	-1.1	-5.0	9.6	x	x
Cc1ccc(Cl)cc1NC(=O)CC(NCc1ccccn1)C(=O)O (stereo not drawn)	-0.3	-0.5	-2.3	101.4*	87.2*	100.3*
COc1cc([N+](=O)[O-])ccc1N=c1ssnc1Cl	0.0	-0.1	1.9	-5.5	x	x
C=CCc1cc(OC)ccc1OCCCNCCOC	0.0	0.4	1.2	61.9*	-1.3	7.0
Nc1nonc1-c1noc(-c2cccc(Cl)c2)n1	-0.1	-1.0	-32.7	-10.1	x	x
C=CCSc1nc(O)cc(=O)n1CC	0.0	-0.2	-0.1	10.2	x	x
Fc1ccc(CN2CCN(C3CC4CCC3C4)CC2)cc1 (stereo not drawn)	-0.1	0.5	-10.3	79.4*	2.1	0.2
Cc1ccc(C2C(/C=c3/sc4nc5ccccc5n4c3=O)=C(c3ccccc3)Oc3ccccc32)cc1 (stereo not drawn)	-0.1	2.0	-2.6	4.3	x	x
CC1CCN(S(=O)(=O)c2nnc(NC(=O)c3cccc4ccccc34)s2)CC1	0.1	2.7	-5.7	-3.6	x	x
Cc1ccc(S(=O)(=O)Cn2nnnc2CN2CCOCC2)cc1	0.1	-1.1	-6.1	64.2*	9.9	9.8
Cc1nn2c(C(F)(F)F)c3c(nc2c1-c1ccccc1)CCCC3	0.0	-1.4	1.5	-6.1	x	x
CSCCC(C(=O)Nc1sc2c(c1C(N)=O)CCC2)N1C(=O)c2ccccc2C1=O (stereo not drawn)	-0.3	-0.1	0.1	23.8	x	x
CC(=O)O[C@H]1CCC2(C)C3=C(CCC2C1(C)C)[C@]1(C)CCC(C(C)CCC=C(C)C)[C@@]1(C)CC3 (stereo partly drawn)	0.1	3.1	-12.1	11.7	x	x
COc1cc(CN2CCN(C(=O)CC(C)C)CC2)cc(OC)c1OC	-0.2	0.7	4.0	69.6*	5.6	1.9
CC(=O)c1c(C)[nH]c(C(=O)COC(=O)CCCN2C(=O)c3ccccc3C2=O)c1C	-0.1	0.4	6.2	7.1	x	x
CCN1CCN(C(c2ccc(Cl)cc2)c2nnnn2Cc2ccc(F)cc2)CC1 (stereo not drawn)	0.0	-0.4	-1.5	6.5	x	x
O=C(/C=C\c1ccccc1)Nc1c2c(nn1-c1cccc(Cl)c1)CSC2	-0.1	2.0	-2.5	66.7*	9.6	-1.0
COc1cc(C2CC(=O)N(CC(=O)NCc3ccccc3)c3ccccc3S2)cc(OC)c1OC (stereo not drawn)	-0.1	1.0	10.3	-4.2	x	x
CCOC(=O)C(C)Oc1cc(Br)c(C=O)cc1OC (stereo not drawn)	-0.1	-0.1	4.2	4.0	x	x
CC(=O)Nc1sc2c(c1C#N)CCN(C(C)=O)C2	-0.1	1.3	6.6	-12.3	x	x
O=C(CN1CCN(Cc2nc(-c3ccc(F)cc3)cs2)CC1)NCc1ccco1	-0.4	0.8	-11.8	70.1*	18.1	4.0
O=C(c1cccc(Cl)c1)N1CCC(N2CCN(c3ccccc3)CC2)CC1	-0.2	0.1	6.6	79.1*	3.7	1.2
CCc1ccc(C2(C)SC(NC(C)=O)=NN2C(C)=O)cc1 (stereo not drawn)	-0.1	0.2	-6.0	7.8	x	x
CN1CCC(N(C)Cc2c(F)cccc2Cl)CC1	-0.2	3.8	7.0	52.5*	18.0	7.1
CCN1CCN(CCOc2c(OC)cccc2OC)CC1	0.0	0.9	1.1	82.0*	7.4	15.7
SMILES	FBW7 act	GPR151 activ	TEAD-YAP inh	MITF primary	MITF inh conf	AS interf ctr
C=CCn1c(SCC(=O)NCc2ccc3c(c2)OCO3)nc2scc(-c3ccccc3)c2c1=O	0.4	-1.2	1.9	56.6*	12.2	9.5
C=CCc1cc(C)ccc1OCCNCCOC	0.3	-0.3	3.9	53.3*	-1.0	-4.4
Cc1ccc(CNC(=O)CN2CCN(C)CC2)cc1	-0.1	0.2	3.5	84.1*	7.5	9.0
C=CCNCCOc1ccc(Br)cc1Cl	-0.1	-0.4	0.7	55.6*	6.5	3.5
Cc1ccc(OCCN(C)C)c([N+](=O)[O-])c1	0.1	-0.8	-3.9	50.6*	-3.1	7.2
COC(=O)c1cc(=O)n(C)c(=Nc2ccc(F)cc2)s1	0.2	0.3	0.2	8.7	x	x
CN(Cc1cc(Cl)c(O)c2ncccc12)C1CCCCC1	-0.9	1.9	70.2*	105.6*	103.6*	100.6*
CC(C)OCCNC(=O)c1cc(COc2ccc3ncccc3c2)on1	-0.1	0.7	21.7	-9.6	x	x
CC(C)[C@@H](CO)Nc1ccc2ncc(-c3ccccc3)n2n1	0.7	0.9	27.9	3.7	x	x
C(=C\c1ncc2ccccn12)/c1ccccc1	0.4	-3.2	-36.2	56.5*	-70.1	-11.4
O=C(O)CN1C(=O)/C(=C\c2cc(Cl)ccc2O)SC1=S	0.2	-0.1	12.4	11.0	x	x
O=[N+]([O-])c1cccc(CN2CCN(C3CC4CCC3C4)CC2)c1 (stereo not drawn)	-0.1	1.4	4.3	56.7*	26.8	16.9
CCCCN1C(=O)c2cccc3c(N4CCCC4)ccc(c23)C1=O	0.5	1.1	-14.9	-6.8	x	x
COc1cc(CNC2CCCCC2)cc(OC)c1	0.3	-0.8	15.8	51.9*	-9.4	-10.2
OC(CNCCNc1cccc2ccccc12)COCc1ccc(Cl)cc1 (stereo not drawn)	-0.2	-1.3	-2.1	52.8*	-5.0	0.7
O=C(c1ccco1)N1CCN(Cc2ccccc2F)CC1	0.0	2.0	-1.5	61.2*	10.1	11.8
CCOc1ccccc1CN1CCC(N2CCN(c3ccccc3)CC2)CC1	0.2	-1.2	3.8	48.5	x	x
Clc1ccc(-c2[nH]ncc2CNCc2cccnc2)cc1	0.3	0.8	4.3	58.3*	-8.8	-5.1
CN1CCC(N(C)Cc2ccc(Cl)cc2)CC1	-0.1	1.4	-11.2	52.7*	-4.7	-0.3
CCCCS(=O)(=O)N1CCN(CC(=O)c2cccs2)CC1	-0.3	0.0	2.5	60.6*	5.3	20.2
CCN(CC)CCNc1nc(-c2cccs2)c(CC(=O)O)s1	0.1	0.9	5.0	78.8*	-9.2	5.0
Cc1cc2cc3c(cc2cc1SCC(=O)Nc1ccc(C(=O)O)cc1)OCO3	0.0	0.0	1.2	-7.3	x	x
CC(=O)Oc1ccc2cc(-c3nc4ccccc4s3)c(=O)oc2c1	-0.2	-0.8	-9.5	-6.9	x	x
CCCOc1ccc(/C(O)=C2/C(=O)C(=O)N(Cc3cccnc3)C2c2ccc(OC)c(OC)c2)cc1C (stereo not drawn)	0.0	-0.6	-12.7	-15.4	x	x
O=C(CCC1CCCC1)N1CCC(N2CCN(c3ccccc3)CC2)CC1	0.2	1.4	4.0	55.2*	14.5	4.8
SMILES	FBW7 act	GPR151 activ	TEAD-YAP inh	MITF primary	MITF inh conf	AS interf ctr
CC(=O)CCc1ccc(OCC(O)CNC2CCCc3ccccc32)cc1 (stereo not drawn)	-0.1	0.7	1.2	70.2*	-2.5	9.6
COc1ccc(N2CCN(Cc3cccc(OC)c3OC)CC2)cc1	0.0	-0.2	-7.6	31.2	x	x
O=C(NCC(c1cccc2ccccc12)N1CCCC1)c1cccc([N+](=O)[O-])c1 (stereo not drawn)	0.1	1.2	4.9	18.3	x	x
CCS(=O)(=O)N1CCN(Cc2cccc(Cl)c2)CC1	0.0	1.7	-9.3	59.0*	8.6	12.8
CCOC(=O)N1CCN(c2cccc(C)c2C)CC1	0.1	-0.5	0.7	-0.1	x	x
COc1ccc(C(=O)NCCN2CCOCC2)c(OC)c1	-0.1	-0.5	-0.4	53.5*	1.1	-1.3
COc1cc(OC)nc(Oc2cccnc2C(=O)NNc2ccccc2)n1	-0.8	1.8	-7.4	54.4*	36.4*	70.4*
